The campaign covered roughly 7,400 compounds. About 4,100 (55%) were called active. The set was probably picked from earlier hits. A selection follows. A number with no mark means an inactive call.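 Rule for the calls: active = inhibition of yeast growth at or above a set limit in either of two repeat tests at 20 µM; inactive = the rest.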
Experiment: tim10-1 ts yeast growth inhibition, retested – single concentration, luminescence, S. cerevisiae, confirmation (AID 463213);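 note: tim10-1 mutant grown at permissive 25 °C to find synthetic lethal compounds; 0% = DMSO yeast wells and 100% = medium wells without yeast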
Conditions: S. cerevisiae tim10-1 ts strain growth, BacTiter-Glo, 24 h; at 20 µM; stronger effect = higher value

| Compound | inhibition |
| --- | --- |
| CN(C(=O)COc1nnc(-c2cccs2)c(-c2cccs2)n1)c1ccccc1 | 17% |
| O=C(N/N=C\c1cccc(Br)c1)c1ccccc1-n1cccc1 | 51.5% (active) |
| CCOc1ccc2nc(N3CCCN(C(=O)Nc4ccccc4C)CC3)c(C#N)cc2c1 | 26.7% |
| c1ccc(-c2nnc3n2NC(c2ccc4c(c2)OCO4)S3)cc1 (centres undefined) | 34% (active) |
| COc1ccc(/C=C/C2=CC(C)(C)NC(=S)N2)c(OC)c1 | 20.4% |
| Cc1ccc(OS(=O)Nc2cccc3nccnc23)cc1 (centres undefined) | 25.4% |
| CCn1nccc1C(=O)Nc1ccc(Cl)c(Cl)c1 | 37.8% (active) |
| CCCCNC(=S)N/N=C1\CCCCc2ccccc21 | 22.1% |
| Fc1ccc(/C=N/Nc2nc(-c3cccnc3)nc3ccccc23)cc1 | 33.9% (active) |
| O=S(=O)(Nc1cccc(Oc2ccc(Cl)cc2)n1)c1ccc(F)cc1 | 45% (active) |
| COc1cccc(C(=O)Nc2cc3c(cc2Br)OCCCO3)c1 | 9.95% |
| CC(=NCc1ccc2c(c1)OCO2)C1=C(O)c2ccccc2C1=O | 40.3% (active) |
| N#Cc1ccc(CSc2nnc(-c3ccccn3)n2-c2ccc(Cl)cc2)cc1 | 30.9% |
| O=C1c2cccc3c([N+](=O)[O-])ccc(c23)C(=O)N1CC1CCCO1 (centres undefined) | 46.5% (active) |
| CCC(=O)N1CCc2cc(S(=O)(=O)NC(C(=O)N3CCc4ccccc4C3)C(C)C)ccc21 (centres undefined) | 22.2% |
| O=[N+]([O-])c1c(NCCO)cc(Sc2nc3ccccc3s2)c2nonc12 | 19% (active) |
| Clc1ccc(C2CC(c3cccs3)n3ncnc3N2)cc1Cl (centres undefined) | 18% |
| Cc1ccc(C(=O)NC(=S)Nc2ccccc2C)cc1 | 29.8% (active) |
| Cc1ccc2c(c1)C1CN(C)CCC1N2S(=O)(=O)c1ccc(Oc2ccc([N+](=O)[O-])cc2)cc1 (centres undefined) | 22.1% |
| CCOc1cc(-c2conc2N)cc(OCC)c1OCC | 20.5% |
| Nc1ccccc1Sc1ccc(C(F)(F)F)cc1[N+](=O)[O-] | 61.2% (active) |
| COc1ccc(Nc2nc(N)nc(CSC(=S)N3CCC(C)CC3)n2)cc1 | 29.9% |
| Cc1cc(N=Nc2ccc3ccccc3c2)ccc1O | 36.4% (active) |
| CCn1nc(C)c(NC(=O)/C=C/c2ccc(OC)c(COc3ccc(Br)cc3)c2)c1C | 19.9% |

| Compound | inhibition |
| --- | --- |
| Fc1cccc(Cl)c1CSc1ccc(-c2ccco2)nn1 | 39.5% (active) |
| CC(=O)/C(=N\Nc1ccc(Cl)cc1Cl)Sc1cccc2cccnc12 | 43% (active) |
| CCN1/C(=C\c2ccc3ccccc3[n+]2CC)Sc2cc(C)ccc21 | 59% (active) |
| CC(C)CC(=O)NC(=S)Nc1ccc(F)cc1F | 24.9% |
| CCn1c(COc2c(C)cccc2C)nnc1SCc1nc2ccccc2c(=O)[nH]1 | 20.1% |
| O=C(CC(O)(C(F)(F)F)C(F)(F)F)Nc1ccc(Cl)c(Cl)c1 | 88.2% (active) |
| Cc1cc(N)n2nc(-c3ccc(C(C)(C)C)cc3)cc2n1 | 42% (active) |
| CN(C)C(=O)c1ccc2c(c1)C1C3CCC(C3)C1C(c1ccccc1)N2 (centres undefined) | 25.9% |
| CCOC(=O)C1=C(C)N=c2s/c(=C\C(=O)OC)c(=O)n2C1c1ccc(OC)cc1 (centres undefined) | 24.7% |
| Cc1nc2sc(C(=O)c3ccccc3)c(N)c2c2c1CCCC2 | 37.9% (active) |
| CNC(=O)c1csc(Cc2c(Cl)sc3ccc(Cl)cc23)n1 | 20.5% |
| C/C(=N\NC(=O)CNc1cccc2ccccc12)c1ccc(Br)s1 | 26.1% |
| N/C(=N\OC(=O)c1cc(-c2ccccc2)nc2ccccc12)c1ccncc1 | 70.7% (active) |
| Oc1c(Cl)cc(Cl)c(Cl)c1Cc1c(O)c(Cl)cc(Cl)c1Cl | 88.7% (active) |
| Cc1oc2c(c1C(=O)N1CCOCC1)C(=O)c1ccccc1C2=O | 27.7% (active) |
| O=C(/C(=C/c1cccc(Cl)c1)c1nc2ccccc2[nH]1)c1ccccc1 | 38.7% (active) |
| CN1CCN(c2ccccc2NC(=O)COc2ccc(C3CCCCC3)cc2)CC1 | 12.4% |
| CCc1cccc(CC)c1NC(=S)NCc1ccc2[nH]c(C)cc2c1 | 35.8% (active) |
| S=c1[nH]c2ccccc2c2ccccc12 | 7.95% |
| c1ccc(-c2nc(NCc3ccco3)c3ccccc3n2)cc1 | 42% (active) |
| Oc1c(C(c2ccccn2)N2CCOCC2)ccc2cccnc12 (centres undefined) | 16.2% |
| Cc1cccc(CN2CCC(CNC(=O)Nc3ccc(F)c(Cl)c3)CC2)c1 | 14.9% |
| O=C(Nc1ccccc1)c1nnsc1S(=O)(=O)c1ccc(Cl)cc1 | 85.3% (active) |
| O=C(/C=C/Sc1ncn[nH]1)c1ccc(Cl)cc1 | 69.7% (active) |

| Compound | inhibition |
| --- | --- |
| CCCN(CC1COc2ccccc2O1)C(=S)Nc1ccc(C)cc1 (centres undefined) | 36.7% (active) |
| COc1ccc(CCNCc2c(-c3ccccc3)n(C)c3ccccc23)cc1 | 19.6% |
| CSc1ccc(S(=O)(=O)NCc2ccc(Cl)cc2)cc1 | 30.4% (active) |
| COc1ccccc1C1C(C#N)=C(N)Oc2c1c(-c1ccccc1)nn2-c1ccccc1 (centres undefined) | 21.8% |
| COc1ccc(OC)c(-c2c(=O)n(OCc3ccccc3Br)c3ccccc3[n+]2[O-])c1 | 24.3% |
| O=C(/C=C/c1ccc(Cl)cc1Cl)NCc1ccco1 | 34.4% (active) |
| CCOC(=O)CSc1nc2c(c(=O)n(Cc3ccccc3Cl)c(=O)n2C)n1C | 31.1% |
| S=c1[nH]nc(CSCc2ccc(Cl)cc2Cl)n1-c1ccccc1 | 24.7% |
| CCc1nn(CCCC(=O)Nc2ccc(C)cc2C)c(=O)c2cc3occc3n12 | -8.95% |
| CCCCC(O)(CCCC)C(=O)NN(C(=O)CCl)c1ccccc1 | 36.3% (active) |
| COc1ccc(-c2oc3ncn(Cc4ccco4)c(=N)c3c2-c2ccc(OC)cc2)cc1 | 17.6% |
| COc1cc(/C=C2/C(=O)ON=C2C)ccc1OCc1ccccc1F | 26.9% |
| CCOC(=O)c1ccccc1N1C(=O)C2Sc3[nH]c(=O)sc3C(/C=C/c3ccccc3)C2C1=O (centres undefined) | 15.4% |
| O=C1Oc2ccccc2C(=O)/C1=C/c1ccccc1O | 55.9% (active) |
| COc1cc(N=Cc2c(O)[nH]c3ccccc23)cc(OC)c1OC | 20.7% |
| CN(c1ccccc1)S(=O)(=O)c1ccc(NC(=O)COc2ccccc2)cc1 | 34.2% (active) |
| COc1ccc(C(=O)COC(=O)c2ccc([N+](=O)[O-])s2)cc1OC | 50.6% (active) |
| S=c1[nH]nc(-c2cccnc2)n1/N=C/C(Cl)=C\c1ccccc1 | 33.9% (active) |
| C=CCCC(=O)Nc1nc(C)c(-c2csc(Nc3ccc(Cl)cc3)n2)s1 | 19.9% |
| COc1ccccc1C1SCCN1C(=O)c1ccc([N+](=O)[O-])cc1 (centres undefined) | 15.9% |
| CCc1ccc2oc(-c3ccc(N)cc3)nc2c1 | 41.8% (active) |
| CCOC(=O)C(=Cc1ccccc1OC)C(=O)OCC | 30.1% (active) |
| Cc1ccccc1CC1(CO)CCCN(C(=O)c2cc(-c3ccccc3)no2)C1 (centres undefined) | 21.1% |
| Cc1ccc(S/C(=N\S(=O)(=O)c2ccc(Cl)cc2)c2ccccc2)cc1 | 35.6% (active) |

| Compound | inhibition |
| --- | --- |
| COc1ccc(CNC(=O)/C(C#N)=C/c2cccc(OC)c2OC)cc1 | 78.2% (active) |
| COC(=O)CSc1snnc1-c1ccc(Cl)c(Cl)c1 | 31.9% (active) |
| COc1ccc(NC(=O)c2cc3nc(-c4ccccc4)cc(C)n3n2)cc1OC | 33.3% (active) |
| C/C(=N\Nc1nc(Nc2ccccc2)nc(N2CCOCC2)n1)c1cccs1 | 24.8% |
| CCCCCC1CCC(c2nnc(SCC(C)=O)o2)CC1 (centres undefined) | 39.2% (active) |
| Cc1[nH]c(=O)c(C(=O)/C=C/c2ccccc2)c2c1CCCC2 | 50.3% (active) |
| O=c1nc2s/c(=C\c3ccco3)c(=O)n2nc1Cc1ccccc1 | 66.9% (active) |
| O=C(COc1ccccc1Cl)N1N=C(c2cccs2)CC1c1ccco1 (centres undefined) | 27.8% |
| CCOc1ccccc1/C=c1\sc2nc(-c3ccco3)nn2c1=O | 49.4% (active) |
| Nc1nc(-c2ccccc2)cc(-c2ccccc2)n1 | 10% |
| COc1ccc(NC(C)=O)cc1NC(=O)CN1CCN(C2c3ccccc3-c3ccccc32)CC1 | 15.5% |
| O=C(CN1CCN(c2ccc(F)cc2)CC1)Nc1cccc(C(F)(F)F)c1 | 23.8% |
| S=C(NCCCc1ccccc1)Nc1ccc(Br)cc1 | 36.3% (active) |
| FC(F)(F)c1cccc(NC(=S)Nc2cccc(Cl)c2)c1 | 21.2% |
| Cc1oc2cc(Br)c(O)c(Br)c2c1C(=O)c1ccccc1 | 36.2% (active) |
| CCOC(=O)c1ccc(NC(=O)c2nc[nH]c2C(=O)NCc2ccccc2)cc1 | 41.4% (active) |
| CC(C)c1cc(C(N)=O)c(NC(=O)c2cccc(COc3ccc(Br)cc3)c2)s1 | 26.9% |
| Cc1nc(-c2ccc(Cl)cc2)sc1C(=O)CBr | 55.2% (active) |
| CC1=C/C(=N\OS(=O)(=O)c2ccccc2)C=CC1=O | 60.8% (active) |
| O=C(Nc1nc(-c2ccco2)c(-c2ccco2)s1)c1ccco1 | 65.9% (active) |
| O=C(NC(Nc1nc2ccc([N+](=O)[O-])cc2s1)(C(F)(F)F)C(F)(F)F)c1ccccc1 | 86.6% (active) |
| Cc1ccc2c(N)c(C(=O)c3ccccc3)sc2n1 | 29.6% |
